Source: PubChem BioAssay
HT1080NT lethal = qHTS for induction of synthetic lethality in tumor cells producing 2HG: qHTS for the HT-1080-NT fibrosarcoma cell line; HT-1080-NT fibrosarcoma viability, CellTiter-Glo ATP luminescence, 48 h; Potency, µM (doses to about 46.1 µM), inactives show top-dose activity, negative = less viability, actives largely listed as cytotoxic; hit rate 1.6% among 360,000;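 also: NT is the 2HG producing partner of a matched IDH1 knockdown line; potency is read from the fitted curve at half-maximal effect; 0% = DMSO-treated cells and -100% = media-only wells without cells; nearly all actives have a fitted effect of over 55% in size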
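HT-1080-NT; 750 cells/well; 5% FBS RPMI; 48 h compound, 37 degrees C; CellTiter-Glo luminescence; curve fitting and curve-class assignment.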
IL1B secr inh = qHTS for Inhibitors of Inflammasome Signaling: IL-1-beta AlphaLISA Primary Screen; THP-1 LPS/ATP IL-1B secretion, AlphaLISA, 16 h; stronger effect = lower value; activity change, % at 57.5 µM; hit rate 4.7% among 360,000; AID 743279, 2014; in the data active = activity change below about -50%; inconclusive = mostly about -30% to -49%
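Secreted IL-1B measured by AlphaLISA bead assay after 16 h compound exposure of THP-1 cells; compounds (final up to 57.5 uM) added 1 h before LPS (250 ng/mL) and ATP (1.25 mM) stimulation; lower signal means less secretion.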
HT1080 IDH1KD tx = qHTS for induction of synthetic lethality in tumor cells producing 2HG: qHTS for the HT-1080-IDH1KD cell line | HT-1080 IDH1 knockdown viability, ATP luminescence, 48 h | Potency, µM (highest dose often 46.1 µM), for the others: at the highest dose activity, negative = toxicity, most hits filed as cytotoxic | hit rate 2% among 360,000;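 also: potency is read from the fitted curve at half-maximal effect; 0% = DMSO wells and -100% = cell-free medium wells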
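CellTiter-Glo luminescence after 48 h compound exposure at 37 degrees C of IDH1-knockdown HT-1080 cells in 5% FBS RPMI. %Activity scaled between DMSO wells and cell-free media wells, with curves fitted and assigned curve classes.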
TDP1 cell CPT = qHTS for Inhibitors of human tyrosyl-DNA phosphodiesterase 1 (TDP1): qHTS in cells in presence of CPT; chicken DT40 Tdp1-/-;hTDP1 cells + 20 nM CPT, ATP luminescence, 48 h; hit rate 12% among 420,000; Potency, µM (titrated, usually from 46.2 µM), inactives show top-dose activity change, negative = growth inhibition, most hits filed as inhibitors; also: potency is read from the fitted curve at half-maximal effect; nearly all actives have a fitted effect of over 55% in size
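Chicken DT40 Tdp1-/- cells complemented with human TDP1, 400 cells/well, exposed to compounds plus 20 nM camptothecin for at least 48 h at 37 C; viability read as ATP content by CellTiter-Glo luminescence.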
DT40 TDP1 no CPT = qHTS for Inhibitors of human tyrosyl-DNA phosphodiesterase 1 (TDP1): qHTS in cells in absence of CPT | Potency, µM (top dose mostly 46.2 µM), without a hit: at the highest dose activity change, negative = growth inhibition, hits mostly inhibitors | DT40 Tdp1-/- hTDP1 cells, no CPT, ATP luminescence, 48 h | AID 686978, 2013 | hit rate 15% among 420,000; also: potency is read from the fitted curve at half-maximal effect; nearly all actives have a fitted effect of over 55% in size
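Growth kinetics read by CellTiter-Glo luminescence after ≥48 hr at 37 °C. Cells: DT40 Tdp1-/- stably carrying human TDP1, 400 per well, compound exposure in the absence of CPT (DMSO vehicle).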
* = called active by the depositor; [ ] = dose if it differs, or a comment. Only some compounds are listed: those with a hit (about 19% of all), similar ones and a draw of the others. Unless noted, calls follow the shape of the dose curve; as a rule, active = well fitted curve in the direction sought with a large enough effect; inconclusive = small, poorly fitted or top-dose-only effect, or another doubt; inactive = no such curve, though single readings can be large; an effect the other way counts as inactive or inconclusive. Unless noted, % is scaled to controls: 0 for no effect and ±100 for the full control effect.

N#Cc1ccccc1OCC(=O)Nc1cccc(S(=O)(=O)N2CCCCCC2)c1 was read as HT1080NT lethal 0%, IL1B secr inh -9, HT1080 IDH1KD tx -23%, TDP1 cell CPT inconclusive and DT40 TDP1 no CPT 21µM*.
Screening CC(C)n1c(-c2ccc(N(C)C)cc2)nc2ccccc21 returned HT1080NT lethal -21%, IL1B secr inh -13, HT1080 IDH1KD tx 10%[9.24 µM], TDP1 cell CPT 29µM* and DT40 TDP1 no CPT 11µM*.
For COc1ccc(C)cc1S(=O)(=O)N(CC(N)=O)Cc1ccccc1 the results were HT1080NT lethal 1%, IL1B secr inh -2, HT1080 IDH1KD tx 0%, TDP1 cell CPT 17% and DT40 TDP1 no CPT -12%.
Screening CC(=O)Nc1cccc(-c2csc(C(C)(O)c3ccc(F)c(F)c3)n2)c1 (centres undefined) returned HT1080NT lethal -28%, IL1B secr inh 34, HT1080 IDH1KD tx -23%, TDP1 cell CPT inconclusive and DT40 TDP1 no CPT inconclusive.
C#CCOc1ccccc1CNc1ccccc1 was read as HT1080NT lethal -2%, IL1B secr inh 0, HT1080 IDH1KD tx -1%, TDP1 cell CPT -7% and DT40 TDP1 no CPT -24%.
For COc1ccc(-c2nc3cnc(OC)nc3n(Cc3cccc(OC)c3)c2=O)cc1 the results were TDP1 cell CPT 5% and DT40 TDP1 no CPT -11%.
For CCOC(=O)CN(C(=O)CSc1nnc(-c2cccc(OC)c2)o1)c1ccc(F)cc1 the results were HT1080NT lethal -20%, IL1B secr inh 39, HT1080 IDH1KD tx -9%, TDP1 cell CPT inconclusive and DT40 TDP1 no CPT 16µM*.
Cc1ccc(C(=O)NCCCN2CCN(CCCNC(=O)c3ccc(C)cc3)CC2)cc1 was read as HT1080NT lethal 5%, IL1B secr inh -6, HT1080 IDH1KD tx 8%, TDP1 cell CPT -15% and DT40 TDP1 no CPT 2%.
For OC[C@@H]1CN(Cc2cccnc2)C[C@H](n2cnc3c(N4CCN(c5ccccc5)CC4)ncnc32)O1 the results were HT1080NT lethal 4%, IL1B secr inh -79*, HT1080 IDH1KD tx 0%, TDP1 cell CPT inconclusive and DT40 TDP1 no CPT 16µM*.
`Cc1ccccc1C(=O)NC(=S)Nc1ccc(Cc2ccncc2)cc1` gave HT1080NT lethal 23%, IL1B secr inh -11, HT1080 IDH1KD tx 14%, TDP1 cell CPT -23% and DT40 TDP1 no CPT inconclusive.
`O=C(N[C@@H]1CC[C@@H](CCn2cc(-c3ccccc3)nn2)O[C@@H]1CO)c1cnccn1` gave HT1080NT lethal 11%, IL1B secr inh 31, HT1080 IDH1KD tx 4%, TDP1 cell CPT 14% and DT40 TDP1 no CPT -1%.
CC(=O)Oc1ccc(N2C(=O)C3C(C2=O)C(C(=O)c2ccc(Cl)cc2)N2CCCC32)cc1 (centres undefined) was read as HT1080NT lethal inconclusive, IL1B secr inh -101*, HT1080 IDH1KD tx 23µM*, TDP1 cell CPT inconclusive and DT40 TDP1 no CPT 18µM*.
`Cc1cc(NC(=O)CCc2ccc(S(=O)(=O)N3CCOCC3)cc2)n(-c2ccccc2)n1` gave HT1080NT lethal 1%, IL1B secr inh 12, HT1080 IDH1KD tx -11%, TDP1 cell CPT 12µM* and DT40 TDP1 no CPT 8.2µM*.
For C=CCn1c(Sc2ncc([N+](=O)[O-])s2)n[nH]c1=O the results were HT1080NT lethal 5.8µM*, IL1B secr inh -103*, HT1080 IDH1KD tx 5.2µM*, TDP1 cell CPT 0.41µM* and DT40 TDP1 no CPT 0.92µM*.
CC1CCN(S(=O)(=O)CCNC(=O)c2ccc3c(c2)OCO3)CC1 was read as HT1080NT lethal 9%, IL1B secr inh 10, HT1080 IDH1KD tx 14%, TDP1 cell CPT 13% and DT40 TDP1 no CPT 7%.
For CCN1CCN(c2nc3ccccc3nc2C(C#N)C(=O)OC2CCCCC2)CC1 (centres undefined) the results were HT1080NT lethal -5%, IL1B secr inh -23, HT1080 IDH1KD tx -7%, TDP1 cell CPT 23µM* and DT40 TDP1 no CPT 23µM*.
Screening CCOc1ccc(C2=CS/C(=C(\C#N)c3nnc4n3CCCCC4)N2CC)cc1 returned HT1080NT lethal -26%, IL1B secr inh -4, HT1080 IDH1KD tx inconclusive, TDP1 cell CPT inconclusive and DT40 TDP1 no CPT 23µM*.
CS(=O)(=O)N1CCC2(CCCN(C(=O)Nc3cccc(C#N)c3)C2)CC1 was read as TDP1 cell CPT -1% and DT40 TDP1 no CPT 0%.
CCCc1ccc(-c2cc(C(=O)NN3CCOCC3)c3ccccc3n2)cc1 was read as HT1080NT lethal -8%, IL1B secr inh -56*, HT1080 IDH1KD tx inconclusive, TDP1 cell CPT inconclusive and DT40 TDP1 no CPT 0.46µM*.
`CC(C)NC(=O)C1CCN(C(=O)c2cc3sccc3n2Cc2ccc(F)cc2)CC1` gave HT1080NT lethal -25%, IL1B secr inh -81*, HT1080 IDH1KD tx 5%[9.24 µM], TDP1 cell CPT 6.5µM* and DT40 TDP1 no CPT 7.3µM*.
CCC(C)NCCCCOc1ccc(Cl)cc1C (centres undefined) was read as HT1080NT lethal inconclusive, IL1B secr inh inconclusive, HT1080 IDH1KD tx inconclusive, TDP1 cell CPT inconclusive and DT40 TDP1 no CPT 21µM*.
For COc1ccc(C(=O)N2CCCN(C)CC2)cc1S(=O)(=O)N(C)Cc1ccccc1 the results were HT1080NT lethal 6%, IL1B secr inh -17, HT1080 IDH1KD tx 1%, TDP1 cell CPT -1% and DT40 TDP1 no CPT 16%.
`COC(=O)[C@@H]1CCCN1C(=O)c1c(OC)cc(=O)n2c1CCN(Cc1ccc3cccnc3c1)CC2` gave TDP1 cell CPT 0% and DT40 TDP1 no CPT -4%.
Screening CC(CNC(=O)CC(C)(C)C)NC(=O)CC(C)(C)C (centres undefined) returned HT1080NT lethal 24%, IL1B secr inh 3, HT1080 IDH1KD tx 16%, TDP1 cell CPT 1% and DT40 TDP1 no CPT 11%.
COc1ccc(/C(N)=N/OC(=O)CN(C)S(=O)(=O)c2ccc(C)cc2)cc1 was read as HT1080NT lethal -2%, IL1B secr inh 37, HT1080 IDH1KD tx -6%, TDP1 cell CPT inconclusive and DT40 TDP1 no CPT inconclusive.
